Reference: PubChem BioAssay
Activity calls are given as the source filed them. Unless noted, no rule for the calls is given here.

Tests used:
[1] = resazurin metabolic signal in HepG2 cells – cell-based, resazurin fluorescence, 24 h, PK04 Diversity Set, profiling panel (AID 1172); settings: HepG2 viability, higher = more signal; also: test concentration not given here
[2] = budding yeast growth changes without added modifier – OD600, strain BY4716, 24 h, basal condition, primary screen (AID 1173); settings: S. cerevisiae BY4716 growth, OD600, 24 h; higher = more signal, called active from +8 up or from −8 down
[3] = viability profiling in MM1S myeloma cells – cell-based, resazurin fluorescence, basal, 24 h, PK04 Diversity Set, profiling panel (AID 1174); settings: higher = more signal, called active from +8 up or from −8 down;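 also: MM1S multiple myeloma cell line; test concentration not given here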
[4] = target: Dihydroorotate dehydrogenase (quinone), mitochondrial (Plasmodium falciparum (isolate 3D7)) (UniProt Q08210); test: inhibition of P. falciparum DHODH – biochemical, C-terminal His tag, absorbance 600 nm, primary screen (AID 1175); settings: PfDHODH enzyme, DCIP absorbance 600 nm; higher = more signal, called active from +8 up or from −8 down;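 also: recombinant parasite enzyme with a five histidine tag at its C terminus; test concentration not given here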
[5] = inhibition of PAO1 biofilm formation – strain PAO1, LB-PBS medium, absorbance 600 nm, primary screen (AID 1176); also: test concentration not given here; settings: P. aeruginosa PAO1 growth/biofilm, A600, 12 h; higher = more signal
[6] = growth modulation of vineyard yeast isolate – strain RM11-1a, OD600, basal, 24 h, primary screen (AID 1177);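 also: cultures grown under basal conditions with no added stressor; test concentration not given here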; settings: S. cerevisiae RM11-1a growth, OD600, 24 h; higher = more signal, called active from +8 up or from −8 down
[7] = growth of efflux-deficient E. coli DRC39 – strain DRC39, OD650, 24 h, E. coli filamentation inducers, primary screen (AID 1178);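 also: growth measured as culture turbidity by optical density at 650 nm; test concentration not given here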; settings: E. coli DRC39 acrAB, higher = more signal, called active from +8 up or from −8 down
[8] = growth of efflux-deficient E. coli DRC39 – strain DRC39, OD650, 48 h, E. coli filamentation inducers, primary screen (AID 1179);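 also: screen aims at cell division blockers that make cells filament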; settings: E. coli DRC39 delta-acrAB growth, higher = more signal, called active from +8 up or from −8 down
[9] = viability profiling in RPMI8226 myeloma cells – cell-based, resazurin fluorescence, basal, 24 h, PK04 Diversity Set, profiling panel (AID 1180); settings: higher = more signal;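 also: RPMI8826 multiple myeloma cell line at 5000 cells per well; test concentration not given here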
[10] = target: E3 ubiquitin-protein ligase XIAP (Homo sapiens) (UniProt P98170); test: small molecules binding XIAP protein – biophysical, small-molecule microarray, fluorescence 635 nm, primary screen (AID 1181); settings: higher = more signal;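 also: score merges 667 nm emission and signal to noise over triplicate slides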
E3 ubiquitin-protein ligase XIAP (Homo sapiens), sequence (P98170 whole entry, looked up): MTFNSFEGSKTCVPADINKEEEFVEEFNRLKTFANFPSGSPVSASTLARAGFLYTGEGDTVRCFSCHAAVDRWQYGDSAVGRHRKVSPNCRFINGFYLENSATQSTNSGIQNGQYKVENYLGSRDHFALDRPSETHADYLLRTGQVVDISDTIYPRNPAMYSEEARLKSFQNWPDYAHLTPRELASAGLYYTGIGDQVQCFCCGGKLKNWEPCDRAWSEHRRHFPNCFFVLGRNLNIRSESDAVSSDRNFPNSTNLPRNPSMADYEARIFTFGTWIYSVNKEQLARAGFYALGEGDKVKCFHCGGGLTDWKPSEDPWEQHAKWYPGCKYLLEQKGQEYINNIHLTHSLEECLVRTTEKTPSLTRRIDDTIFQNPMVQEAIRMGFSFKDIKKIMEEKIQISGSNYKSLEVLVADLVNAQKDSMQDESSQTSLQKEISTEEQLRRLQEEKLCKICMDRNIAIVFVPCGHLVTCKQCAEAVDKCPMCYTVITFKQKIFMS

Dihydroorotate dehydrogenase (quinone), mitochondrial (Plasmodium falciparum (isolate 3D7)), sequence (Q08210 whole entry, looked up): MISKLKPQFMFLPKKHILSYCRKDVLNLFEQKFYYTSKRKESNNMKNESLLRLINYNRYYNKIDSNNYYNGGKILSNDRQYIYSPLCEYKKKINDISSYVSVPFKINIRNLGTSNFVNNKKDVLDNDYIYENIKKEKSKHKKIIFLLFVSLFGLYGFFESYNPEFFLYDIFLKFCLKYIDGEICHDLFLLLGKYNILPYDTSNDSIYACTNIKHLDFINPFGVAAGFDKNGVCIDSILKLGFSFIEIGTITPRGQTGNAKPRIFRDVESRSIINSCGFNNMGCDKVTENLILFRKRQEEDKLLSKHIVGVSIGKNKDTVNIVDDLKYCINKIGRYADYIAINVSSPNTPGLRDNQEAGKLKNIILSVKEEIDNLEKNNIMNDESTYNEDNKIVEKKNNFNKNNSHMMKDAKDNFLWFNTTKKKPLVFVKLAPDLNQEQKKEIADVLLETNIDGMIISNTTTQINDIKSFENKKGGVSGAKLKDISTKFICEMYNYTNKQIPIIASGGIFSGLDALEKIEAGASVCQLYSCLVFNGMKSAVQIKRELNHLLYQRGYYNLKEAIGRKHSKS

Compound | z-score [1] | z-score [2] | z-score [3] | composite z-score [4] | z-score [5] | z-score [6] | z-score [7] | z-score [8] | z-score [9] | composite z-score [10]
COc1ccc(C(O)C2C=CC3C(=O)N(c4ccccc4)C(=O)C3N2Nc2ccc(C(C)C)cc2)c2ccccc12 (stereo not given) | -2.57 | -1.62 (inactive) | -0.871 (inactive) | 0.183 (inactive) | 1.8 (inactive) | 0.427 (inactive) | 0.0571 (inactive) | 0.313 (inactive) | -0.208 | 0.349
CC(C)C(=C=CC[C@H](O)c1cccc(OCCO)c1)CCO | 0.934 | -1.47 (inactive) | 1.09 (inactive) | -0.131 (inactive) | -0.0464 (inactive) | -0.661 (inactive) | 0.353 (inactive) | 0.642 (inactive) | 0.929 | -0.031
CCOC(=O)C1=CC[C@@H](c2ccccc2)N(S(=O)(=O)c2ccc(C)cc2)[C@H]1C=Cc1ccccc1 | 1.25 | 1.58 (inactive) | -0.0664 (inactive) | -0.382 (inactive) | 0.987 (inactive) | 0.65 (inactive) | -0.923 (inactive) | -0.706 (inactive) | -1.42 | -0.103
CC(=O)n1cc(C(O)C2C=CC3C(=O)N(c4ccccc4)C(=O)C3N2Nc2ccc(C(C)C)cc2)c2ccccc21 (stereo not given) | -1.41 | -2.33 (inactive) | -1.12 (inactive) | 0.708 (inactive) | 1.44 (inactive) | 1.36 (inactive) | -0.0648 (inactive) | -0.0683 (inactive) | -1.06 | 0.0072
COc1ccc(C#Cc2ccc3c(c2)[C@]2(C(=O)N3)[C@H](C(=O)Nc3nc4ccccc4s3)[C@H]3C(=O)O[C@H](c4ccccc4)[C@H](c4ccccc4)N3[C@@H]2c2ccccc2OCCO)cc1 | 0.154 | 1.08 (inactive) | 0.303 (inactive) | -5.43 (inactive) | 2.69 (inactive) | 1.66 (inactive) | 0.82 (inactive) | 0.413 (inactive) | 1.5 | 0.0507
COCCCNC(=O)[C@@]1(Sc2ccc(C)cc2)CC(=O)N(C(C)C)[C@@H]1c1ccc(CO)cc1I | -0.312 | -3.22 (inactive) | -2.35 (inactive) | -0.642 (inactive) | 0.394 (inactive) | -1.82 (inactive) | 0.0841 (inactive) | -0.0194 (inactive) | -1.97 | -0.37
CN(C)CCCCCCNC(=O)[C@@H]1C[C@@H]2C(=O)N[C@@H](CCCCN)C(=O)N2[C@@H]1c1ccc(O)cc1 | -0.0356 | -1.56 (inactive) | 1.79 (inactive) | -0.0587 (inactive) | 1.63 (inactive) | -0.63 (inactive) | 0.739 (inactive) | -1.59 (inactive) | 0.659 | 3.51
COc1ccc(C(O)C2C=CC3C(=O)N(c4ccccc4)C(=O)C3N2Nc2ccccc2F)cc1 (stereo not given) | -0.229 | -0.359 (inactive) | -0.0646 (inactive) | -0.0377 (inactive) | 0.987 (inactive) | -0.687 (inactive) | -0.548 (inactive) | -0.869 (inactive) | 0.435 | 0.483
C=C/C=C/[C@@H]1C(=C)CN([C@@H](Cc2ccccc2)C(=O)OC)[C@H]1[C@@H](O)Cc1ccccc1 | 0.779 | -1.03 (inactive) | -0.196 (inactive) | 0.0865 (inactive) | 0.106 (inactive) | 0.774 (inactive) | 0.18 (inactive) | -0.45 (inactive) | -0.697 | -0.0349
O=C1O[C@H](c2ccccc2)[C@H](c2ccccc2)N2[C@H]1[C@@H](C(=O)N1CCCCCCC1)[C@]1(C(=O)Nc3ccc(C#CC4(O)CCCCCC4)cc31)[C@H]2c1ccccc1OCCO | 1.72 | 0.893 (inactive) | -0.382 (inactive) | 0.195 (inactive) | 0.682 (inactive) | 2.45 (inactive) | 0.138 (inactive) | -1.14 (inactive) | -0.443 | 2.12
CN1C(=O)[C@@]2(Cc3ccccc3)N=C(c3ccc(OCCCO)cc3)O[C@H]2c2ccccc21 | -0.286 | -6.2 (inactive) | -2.4 (inactive) | 0.271 (inactive) | 1.14 (inactive) | 0.202 (inactive) | 0.432 (inactive) | 0.514 (inactive) | -1.99 | 0.283
C[C@]1(C(=O)NCC(F)(F)F)c2ccccc2C(=O)N(Cc2ccccc2)[C@H]1c1ccc(CO)cc1 | -0.398 | 0.0742 (inactive) | 0.525 (inactive) | 0.721 (inactive) | -0.0807 (inactive) | 0.433 (inactive) | 0.242 (inactive) | 0.824 (inactive) | 0.937 | -0.102
[N-]=[N+]=Nc1ccccc1C[C@]1(C(=O)O)N=C(c2ccc(OCCCO)cc2)O[C@H]1c1ccccc1 | -0.0033 | -1.77 (inactive) | -1.1 (inactive) | 0.502 (inactive) | 0.258 (inactive) | -0.1 (inactive) | -0.115 (inactive) | -0.0225 (inactive) | -0.954 | -0.0562
O=C1N[C@@H](Cc2ccccc2)C(=O)N2[C@@H]1C[C@@H](C(=O)O)[C@H]2c1ccc(O)cc1 | -0.425 | -1.14 (inactive) | 0.746 (inactive) | -0.708 (inactive) | -0.13 (inactive) | -0.319 (inactive) | -0.143 (inactive) | -0.803 (inactive) | 0.0674 | 0.0518
C=C[C@H](C)[C@H](OC(=O)Nc1ccc(OC)cc1)c1ccc(OCCO)cc1 | -0.178 | -5.91 (inactive) | 1.69 (inactive) | -0.285 (inactive) | 0.413 (inactive) | -0.354 (inactive) | 1.43 (inactive) | 0.465 (inactive) | 0.603 | 0.34
CCOC(=O)C1=C[C@@H](C(C)(C)C)N(S(=O)(=O)c2ccc(C)cc2)[C@H]1c1ccccc1 | -0.159 | 1.53 (inactive) | -0.562 (inactive) | -0.294 (inactive) | 0.0083 (inactive) | 1.59 (inactive) | 0.128 (inactive) | -0.0515 (inactive) | -1.11 | -0.162
C=C(COC)C(=O)CC[C@H](OC(=O)c1cccnc1)c1ccc(CO)o1 | -0.655 | -1.29 (inactive) | -0.317 (inactive) | -3.37 (inactive) | 0.142 (inactive) | -0.663 (inactive) | -0.659 (inactive) | -0.649 (inactive) | -0.732 | 0.0565
COC(=O)[C@@]1(Cc2ccccc2)[C@H]2c3cc(C(=O)N(C)C)n(CCn4cc([N+](=O)[O-])nc4C)c3C[C@H]2CN1C(=O)c1ccccc1 | 0.002 | 0.815 (inactive) | -0.271 (inactive) | -0.831 (inactive) | 1.41 (inactive) | -0.68 (inactive) | -0.211 (inactive) | 0.145 (inactive) | 0.413 | 1.01
COc1cc(NN2C(C(O)C3CCCCC3)C=CC3C(=O)N(c4ccccc4)C(=O)C32)cc(OC)c1OC (stereo not given) | -1.64 | 1.2 (inactive) | -1.62 (inactive) | -0.0779 (inactive) | 0.698 (inactive) | 0.135 (inactive) | -0.0089 (inactive) | -0.545 (inactive) | -1.67 | 0.337
COCC(=C=CC[C@@H](O)c1cccc(OCCO)c1)CCO | -0.161 | -0.773 (inactive) | -0.0845 (inactive) | -2.07 (inactive) | -0.59 (inactive) | -0.357 (inactive) | 0.583 (inactive) | 0.464 (inactive) | -0.0794 | -0.241
COCCOC(=O)N1C(=O)[C@@]2(c3cc(C#CCCO)ccc31)[C@H](c1ccccc1OCCO)N1[C@H](c3ccccc3)[C@H](c3ccccc3)OC(=O)[C@H]1[C@@H]2C(=O)N1CCCCCCC1 | 0.543 | 0.971 (inactive) | -0.649 (inactive) | 0.495 (inactive) | 1.32 (inactive) | 2.11 (inactive) | -0.255 (inactive) | 0.343 (inactive) | 0.484 | 0.236
CCOC(=O)C[C@H]1[C@H](OC(=O)c2ccc(C(=O)c3ccccc3)cc2)[C@@H](NC(=O)CC(C)C)c2cc(OCCCO)ccc2N1C(=O)Cc1ccc(OC)cc1 | -0.204 | -0.316 (inactive) | 0.191 (inactive) | 0.166 (inactive) | 0.608 (inactive) | 0.113 (inactive) | -0.445 (inactive) | -0.0261 (inactive) | 0.0274 | -0.289
C=CCC(OC(C)=O)[C@@H]1[C@@H](N(Cc2cccc3ccccc23)C(=O)c2cccc3ccccc23)c2cc(OCCCO)ccc2N1C(=O)c1ccc2ccccc2c1 (stereo not given in full) | 0.628 | -0.775 (inactive) | 0.62 (inactive) | -0.29 (inactive) | -1.44 (inactive) | -0.646 (inactive) | 0.745 (inactive) | 0.386 (inactive) | -0.0722 | -0.179
CC(C)C[C@@H]1NC(=O)[C@@H]2C[C@H](C(=O)NCCCCCC[N+](C)(C)C)[C@H](c3cccc(OCCO)c3)N2C1=O | -0.482 | 0.62 (inactive) | -0.384 (inactive) | -0.317 (inactive) | 0.683 (inactive) | -0.0613 (inactive) | -0.466 (inactive) | -1.15 (inactive) | -0.899 | -0.227
Cc1ccc(S[C@]2(C(=O)NCC(C)C)CC(=O)N(C3Cc4ccccc4C3)[C@@H]2c2ccc(CO)cc2I)cc1 | 0.0073 | -1.51 (inactive) | -2.16 (inactive) | -0.0634 (inactive) | 0.503 (inactive) | 0.207 (inactive) | -0.0452 (inactive) | -0.138 (inactive) | -2.55 | -0.214
COc1cc2c(cc1OC)CN(C(=O)[C@@H]1[C@H]3C(=O)O[C@H](c4ccccc4)[C@H](c4ccccc4)N3[C@H](c3ccc(O)cc3)[C@@]13C(=O)Nc1ccc(C#CCCO)cc13)CC2 | 0.0462 | 1.03 (inactive) | -1.22 (inactive) | 0.838 (inactive) | 1.2 (inactive) | 1.66 (inactive) | 0.437 (inactive) | 0.258 (inactive) | -0.657 | -0.269
